HP1b chromo inh: HP1-beta chromodomain-methylated histone interaction inhibition; Potency, µM (top dose mostly 114 µM), without a hit: at the highest dose activity change, negative = inhibition, actives largely listed as inhibitors; AlphaScreen HP1-beta / biotin-H3K9me3 peptide binding; actives 0.56% (n = 390,000); note: potency is the fitted concentration of half-maximal effect; nearly all actives have a fitted effect of over 70% in size
Target sequence (P83916 whole entry, looked up): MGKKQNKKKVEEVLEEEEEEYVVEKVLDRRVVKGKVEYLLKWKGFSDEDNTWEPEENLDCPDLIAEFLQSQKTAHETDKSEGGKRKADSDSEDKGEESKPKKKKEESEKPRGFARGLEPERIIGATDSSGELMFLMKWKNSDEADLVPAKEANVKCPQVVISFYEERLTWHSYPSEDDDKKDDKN
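HP1-beta protein (50 nM final) preincubated 30 min at room temperature with biotinylated H3(1-18)K9me3 peptide (50 nM) in PBS pH 7.4, 0.01% Tween-20, then compound added for 30 min. AlphaScreen streptavidin donor/nickel chelate acceptor beads (10 ug/mL final), 30 min dark, luminescence read.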
G9a block: inhibitors of human histone lysine methyltransferase G9a. Potency, µM (series often up to 102 µM), for the others: at the top dose activity, negative = inhibition, usual class: inhibitors. G9a H3K9 monomethylation, AlphaScreen, 2 h. AID 504332. actives 8.8% (n = 350,000); note: potency is the fitted concentration of half-maximal effect; % is set by controls: 0 for no effect and ±100 for the full control effect; nearly all actives have a fitted effect of over 75% in size
Target sequence (Q96KQ7 913-1193 limits assumed): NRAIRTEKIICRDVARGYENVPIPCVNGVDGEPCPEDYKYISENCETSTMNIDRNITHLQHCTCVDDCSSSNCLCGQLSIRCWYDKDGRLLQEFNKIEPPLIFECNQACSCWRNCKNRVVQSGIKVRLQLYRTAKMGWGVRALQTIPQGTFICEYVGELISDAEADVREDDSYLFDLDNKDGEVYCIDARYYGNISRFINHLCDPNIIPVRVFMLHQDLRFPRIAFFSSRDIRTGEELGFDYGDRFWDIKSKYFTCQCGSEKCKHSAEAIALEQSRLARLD
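Using a bead-based AlphaScreen, monomethylated H3K9 product from 2 h room-temperature reactions (G9a 20 nM, peptide 500 nM, SAM 20 uM) was detected with 0.5 ug/mL rabbit anti-H3K9me1 antibody.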
JMJD2A Tudor inh: blocks the human JMJD2A Tudor domain; AlphaScreen JMJD2A-Tudor / H3K4me3 peptide binding; Potency, µM (highest dose often 114 µM), for inactives: at the highest dose activity change, negative = inhibition, usual class: inhibitors; O75164; actives 4.4% (n = 390,000); note: potency is the fitted concentration of half-maximal effect; % is set by controls: 0 for no effect and ±100 for the full control effect; nearly all actives have a fitted effect of over 50% in size
PI5P4Ka inh: inhibitors of human PI5P4K alpha. actives 1.2% (n = 330,000). P48426. max response, %. PI5P4Kalpha enzyme, ADP-Glo luminescence, 60 min; active compounds read low; active = max response of -50% or lower; inconclusive = between -30% and -50%; inactive = -30% or higher; note: value at the top dose of about 77 µM; % is set by controls: 0 for no effect and ±100 for the full control effect
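ADP-Glo luminescence end-point read after a 60 min room-temperature kinase reaction of PI5P4Kalpha plus substrate, initiated with ATP at 5 microM final. Buffer: 0.038 M HEPES pH 7.4, EGTA, 0.1% CHAPS, 5% DMSO.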
BAZ2B inh: blocks human BAZ2B; Q9UIF8; AlphaScreen BAZ2B-H3K14Ac peptide displacement; Potency, µM (highest dose often 114 µM), inactives show at the highest dose activity change, negative = inhibition, hits mostly inhibitors; actives 4.4% (n = 360,000); AID 504333; note: potency is the fitted concentration of half-maximal effect; % is set by controls: 0 for no effect and ±100 for the full control effect; nearly all actives have a fitted effect of over 60% in size
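AlphaScreen displacement: compounds (up to 110uM) incubated 30 min at room temperature with a preformed 50 nM BAZ2B/50 nM biotinylated H3K14Ac peptide complex in PBS pH 7.4 with Tween-20. Donor and acceptor beads at 10 ug/mL final added, 20 min light-protected before reading.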
PLK1 PBD block: blocks phosphopeptide binding to human PLK1 polo-box domain; P53350; Plk1 PBD binding of FITC phosphopeptide, fluorescence polarization; Potency, µM, for the others: max response, negative = inhibition, hits mostly inhibitors; actives 2.8% (n = 360,000); AID 720504; note: potency is the fitted concentration of half-maximal effect; series mostly up to about 57 µM; % is set by controls: 0 for no effect and ±100 for the full control effect; nearly all actives have a fitted effect of over 65% in size
* marks the source's active call; other numbers are inactive results; ? = inconclusive; . = no result given; [ ] = remark or other dose. A selection: hits, their analogues and other compounds. The true share with any hit is near 12%. Unless noted, calls come from the whole dose curve; as a rule, active = well fitted curve in the direction sought with a large enough effect; inconclusive = small, poorly fitted or top-dose-only effect, or another doubt; inactive = no such curve, though single readings can be large; an effect the other way counts as inactive or inconclusive.

SMILES	HP1b chromo inh	G9a block	JMJD2A Tudor inh	PI5P4Ka inh	BAZ2B inh	PLK1 PBD block
COc1ccccc1N(O)C1CC(=O)N(c2ccc(Br)cc2)C1=O (stereo not drawn)	?	?	25µM*	.	?	3µM*
CC(=O)NC12CC3CC(C1)CC(C(=O)N1CCN(S(=O)(=O)c4cccc(C(F)(F)F)c4)CC1)(C3)C2	35%	-18%[0.501 µM]	-21%	7	-9%	-1%
O=C(Nc1ccc(F)cc1F)C1CCN(C(=O)c2ccc(Br)cc2)CC1	29%	-9%	-7%	-4	-7%	-4%
CCOc1ccc(-n2c(SCC(=O)N3CCCCC3)nc3c([nH]c4ccccc43)c2=O)cc1	23%[57 µM]	7%[59 µM]	-1%	.	-1%	.
COc1ccc(Cl)cc1NC(=O)c1cc2c(=O)n3ccccc3nc2s1	35%	-44%[59 µM]	-32%	.	-32%	.
CC(C)(C)c1cc[n+](C2=C([O-])c3ccccc3C(=O)/C2=N\S(=O)(=O)c2cccs2)cc1	-15%	.	-25%	-1	-28%	-10%
COC(=O)N1CCC2(CCN(C(=O)Nc3cccc(C#N)c3)CC2)CC1	.	14%[12.7 µM]	.	.	.	.
COc1cc(/C=C(\C#N)c2nc3ccc(C)cc3[nH]2)c([N+](=O)[O-])cc1OC	2%	.	-15%	-25	-13%	-1%
Cc1c(NC(=O)C(=O)/C=C(/O)c2ccccc2)c(=O)n(-c2ccccc2)n1C	14%	8.9µM*	20µM*	4	50µM*	28%
COc1ccc(C2=CC3=C(Br)C(=O)C(C)(OC(=O)C4CCCC4)C(=O)C3=CO2)cc1 (stereo not drawn)	?	21%[12.7 µM]	50µM*	-68*	79µM*	24µM*
Cc1ccc(C(=O)NC(=S)Nc2ccccc2N2CCOCC2)cc1C	?	22µM*	?	11	?	-7%
CC(=O)Nc1ccc2c(COC(=O)CC3Sc4ccccc4NC3=O)cc(=O)oc2c1 (stereo not drawn)	?	.	79µM*	?	56µM*	-21%
COc1cc(C2C(C#N)=C(N)N(N(C)C)C3=C2C(=O)CC(C)(C)C3)cc(OC)c1OC (stereo not drawn)	-13%	14%[12.7 µM]	-17%	-1	-6%	2%
C#CCOc1ccc(C(=O)N(C)c2ccccc2I)cc1	54%	.	-17%	.	.	.
CC1(C(=O)Nc2ccc(Cl)cc2)Cc2c(-c3cccc(C(F)(F)F)c3)ccnc2O1 (stereo not drawn)	.	.	.	4	.	2%
COC(=O)c1ccc(-n2cncn2)c([N+](=O)[O-])c1	-9%	0%	?	-15	0%	27µM*
COc1cccc(NS(=O)(=O)c2ccc3c(c2)n(C)c(=O)n3C)c1	41%	-1%[59 µM]	-3%	.	?	.
CCOC(=O)c1c(NC(=S)Nc2ccc(Cl)cc2)sc2c1CCN(C)C2	-17%	?	?	-5	?	-29%
O=C(NCCc1ccc(Cl)cc1Cl)c1cncc(Br)c1	55%	23%[2.33 µM]	1%	8	-1%	-10%
COc1ccc(NC(=O)CCNC(=O)C2CCN(S(=O)(=O)c3ccccc3)CC2)cc1OC	.	.	.	1	.	-10%
S=C(Nc1ccc(Cl)cc1)Nc1ccc2cn[nH]c2c1	6%	?	-15%	-2	-27%	-14%
CCN(C(=O)c1sc2nc3n(c(=O)c2c1C)CCCCC3)c1ccc(OC)cc1	13%	5.6µM*	79µM*	.	35µM*	.
O=c1oc2cc(O)ccc2cc1-c1nc2c(s1)CCc1ccccc1-2	77%	55%[59 µM]	52%	-22	32%	3.8µM*
O=[N+]([O-])c1cc(C(F)(F)F)ccc1NCCc1c[nH]c2ccccc12	?	?	22µM*	1	11µM*	0%
CCOC(=O)c1sc(NC(=O)c2cc(CC)on2)c(C(=O)OCC)c1C	50%	-3%[59 µM]	4%	.	3%	.
SMILES	HP1b chromo inh	G9a block	JMJD2A Tudor inh	PI5P4Ka inh	BAZ2B inh	PLK1 PBD block
Cc1ccc(Cl)cc1Nc1nc2ccccc2n2c(C)nnc12	63%	22%[59 µM]	7%	.	5%	.
CC(=O)c1cc2c(cc1NC(=O)c1cnn(-c3ccc(C)cc3)c1-n1cccc1)OCO2	17%	-23%[59 µM]	-7%	.	-5%	.
Cc1ccc(NC(=O)CCN2CCC(C)CC2)cc1	46%	.	2%	-3	?	5%
c1ccc(C2CSc3ccccc3N2)cc1 (stereo not drawn)	-12%	8.9µM*	?	-11	?	-12%
Cc1ccc(N2CC(NC(=O)C3CCCC3)CC2=O)cc1 (stereo not drawn)	24%	2%[59 µM]	-16%	.	-7%	.
C=CC[n+]1c(-c2ccccc2)csc1NC(C)(C)C	?	?	-15%	1	50µM*	-6%
O=C(O)c1cc(Br)ccn1	7%	16µM*	3.2µM*	3	.	-4%
CCN(CC)C(=O)CSc1nc2c(sc(=S)n2-c2ccccc2OC)c(=O)n1-c1ccccc1	1%	-37%	-31%	3	-17%	-12%
CCOc1ccccc1NC(=O)CSc1nnc(-c2cccnc2)o1	-1%	9%[0.501 µM]	-12%	2	10%	24µM*
CCc1ccc(C(=O)COC(=O)C(Cc2c[nH]c3ccccc23)NC(=O)c2ccc(CC)cc2)cc1 (stereo not drawn)	-4%	-31%[59 µM]	-9%	.	-7%	.
CCOC(=O)Cc1csc(NS(=O)(=O)c2ccc(F)cc2)n1	8%	7%	-17%[11.4 µM]	-27	-6%	21µM*
CC(C)C[C@@H](CN)NC(=O)c1nc[nH]c1C(=O)N[C@@H](Cc1c[nH]c2ccccc12)C(=O)CNC[C@H](C)NC(=O)c1nc[nH]c1C(=O)N[C@@H](CC(=O)O)C(=O)O	21%	.	56µM*	-4	.	-28%
Cc1c(NC(=O)C(C)OC(=O)/C=C/c2ccco2)c(=O)n(-c2ccccc2)n1C (stereo not drawn)	45µM*	?	20µM*	-13	50µM*	27µM*
C=CCOc1ccc2ccccc2c1CNn1cn[nH]c1=S	31%	.	?	2	-9%	-5%
COc1ccc(CNC(=S)N2CCN(S(=O)(=O)c3cccc(F)c3)CC2)cc1	-1%	.	-19%	2	-14%	-12%
CCOc1cccc(/C=N/NC(=O)c2cc(-c3cccn3C)n[nH]2)c1O	?	48%[0.501 µM]	?	?	50µM*	?
Cc1ccc(-c2c(C)c(-c3ccc(F)cc3)nc(N)c2C#N)o1	40%	13µM*	6%	-2	20%	-1%
COc1ccc(NC(=O)C/C(C)=N/NC(=O)C(=O)NC(C)C)c(OC)c1	45%	.	-14%	4	?	1%
O=Nc1c(-c2ccccc2)cc2ccccn12	7%	40µM*	-36%	0	79µM*	-9%
Cc1ccc(-n2c(-c3cnccn3)n[nH]c2=S)c(Br)c1	44%	18µM*	16µM*	0	-30%	1%
Cc1ccc(C(=O)N/C(=C\c2cccs2)C(=O)N2CCN(C)CC2)cc1C	18%	71µM*	-8%	9	-2%	-4%

Source: PubChem
